BRCA1 expr up: BRCA1 expression activation; MCF7-BRCA1-FFLuc reporter, luminescence, 48 h; response scale: scaled: vehicle 0%, 10 µM genistein 100%; Potency, µM (top dose mostly 46.1 µM), without a hit: at the highest dose activation, actives largely listed as activators; 380,000 tested, 1.1% active; AID 624202; note: nearly all actives have a fitted effect of over 80% in size
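Reporter cells (MCF7, BRCA1 promoter-firefly luciferase) received library compounds across a concentration series for 48 h. End-point luminescence was measured and concentration-effect curves derived after normalization.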
VDR inh: vitamin D3 receptor (human) inhibition. 400,000 tested, 0.93% active. P11473. AID 504847. Potency, µM, without a hit: max response, negative = inhibition, hits mostly inhibitors. VDR-SRC2-3 peptide fluorescence polarization, 2 h; note: % is set by controls: 0 for no effect and ±100 for the full control effect
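Fluorescence polarization assay of small-molecule disruption of VDR binding to coregulator peptide SRC2-3. Compounds and controls pin-transferred, then read after 2 h incubation at ambient room temperature.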
PLK1 PBD inh: inhibitors of human PLK1 polo-box domain binding | P53350 | Plk1 PBD binding of FITC phosphopeptide, fluorescence polarization | Potency, µM, for inactives: max response, negative = inhibition, hits mostly inhibitors | 360,000 tested, 2.8% active | AID 720504; note: series mostly up to about 57 µM; % is set by controls: 0 for no effect and ±100 for the full control effect; nearly all actives have a fitted effect of over 65% in size
Target sequence (P53350 whole entry, looked up, the tested form may be a part): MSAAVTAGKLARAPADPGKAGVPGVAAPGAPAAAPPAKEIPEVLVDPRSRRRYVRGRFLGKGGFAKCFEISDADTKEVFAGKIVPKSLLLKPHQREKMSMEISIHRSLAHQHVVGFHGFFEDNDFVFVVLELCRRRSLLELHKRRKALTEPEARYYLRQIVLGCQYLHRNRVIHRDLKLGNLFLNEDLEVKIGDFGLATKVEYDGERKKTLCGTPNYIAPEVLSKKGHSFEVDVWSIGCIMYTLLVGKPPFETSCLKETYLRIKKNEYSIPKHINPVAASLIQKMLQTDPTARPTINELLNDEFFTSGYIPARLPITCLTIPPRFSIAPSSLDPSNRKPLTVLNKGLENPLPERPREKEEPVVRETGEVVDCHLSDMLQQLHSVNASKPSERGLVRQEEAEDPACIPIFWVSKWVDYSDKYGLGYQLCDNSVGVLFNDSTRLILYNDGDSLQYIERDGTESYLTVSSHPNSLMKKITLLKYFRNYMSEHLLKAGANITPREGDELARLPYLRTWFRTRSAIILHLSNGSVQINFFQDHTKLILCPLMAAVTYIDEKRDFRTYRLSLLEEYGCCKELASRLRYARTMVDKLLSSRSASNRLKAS
Tb PFK inh: T. brucei PFK enzyme inhibition; O15648; T. brucei PFK, ADP-Glo luminescence; Potency, µM (top dose mostly 57.5 µM), for the others: at the highest dose activity, negative = inhibition, hits mostly inhibitors; 330,000 tested, 0.17% active;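 note: 0% = uninhibited 1x PFK enzyme wells and -100% = no-enzyme wells; nearly all actives have a fitted effect of over 60% in size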
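In TEA buffer at pH 8.0 with 5 mM MgCl2, enzyme (1.25 nM) converted F6P (0.5 mM) and ATP (0.1 mM) for 45 min at room temperature. ADP product was read by luciferase luminescence.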
Starred values were filed as active, the others as inactive; ? = inconclusive; nt = no result shown. Only some compounds are listed: those with a hit (about 3.9% of all), similar ones and a draw of the others. Calls come from the whole dose curve; as a rule, active = well fitted curve in the direction sought with a large enough effect; inconclusive = small, poorly fitted or top-dose-only effect, or another doubt; inactive = no such curve, though single readings can be large; an effect the other way counts as inactive or inconclusive. Potency is the fitted concentration of half-maximal effect.

SMILES	BRCA1 expr up	VDR inh	PLK1 PBD inh	Tb PFK inh
CCc1ccc(Nc2cc(C)nc3ncnn23)cc1	-15.8%	-5.6%	-7.8%	7.6%
CCCCOc1ccc(C(=O)Nc2cccc(C)n2)cc1	2.82µM*	-1.4%	0.6%	2.8%
CCN1CCc2c(sc(NC(=S)NC(=O)c3ccco3)c2C(N)=O)C1	-1.8%	-10.7%	23.8µM*	0.0%
COc1ccc(S(=O)(=O)N2CCC(C(=O)N[C@@H](C)C(=O)NC3CCCC3)CC2)cc1	0.0%	?	18.9µM*	-1.0%
Cc1ccc(NS(=O)(=O)c2c(C(=O)N3CCCCCC3)c(C)n(C)c2C)cc1F	nt	11.2%	nt	nt
CCN(c1ccc(OC)cc1)S(=O)(=O)c1nnc(NC(=O)COc2ccc(F)cc2)s1	3.2%	-18.9%	26.7µM*	22.2%
CN(C)c1ccc(Cl)c(NC(N)=S)c1	1.8%	nt	-18.6%	nt
O=S(=O)(Nc1ccc(O)c2ccccc12)c1cccs1	-91.2%	?	11.9µM*	6.0%
CC(CCC(=O)O)C1CCC2C3CC[C@H]4CC(O)CC[C@@]4(C)C3C=C[C@]12C (some centres undefined)	nt	28.2µM*	nt	nt
O=C(/C=C/c1ccccc1Cl)NCCc1ccccc1	11.2µM*	4.1%	-3.7%	4.3%
Cc1cc(C)cc(NC(=O)N2CCN(C(=O)c3nsc4ccccc34)CC2)c1	nt	3.2%	nt	nt
O=C(CS)Nc1ccc2ccccc2c1	-29.3%	79.4µM*	-18.5%	-22.5%
CCOc1ccc(N2C(=O)CC(NCc3ccc(S(N)(=O)=O)cc3)C2=O)cc1 (centres undefined)	5.3%	?	10.6µM*	2.3%
CC1=CC(=O)C(C(C)C)=C/C1=N/OC(=O)c1cccc([N+](=O)[O-])c1	-1.4%	-6.0%	3.77µM*	-4.2%
COc1ccc([N+](=O)[O-])cc1C1NN=C(c2ccccc2O)S1 (centres undefined)	-91.1%	2.5%	-13.8%	1.7%
COCCNC(=O)C1(C)CCN(C(=O)c2cc(-c3ccccc3)cs2)C1 (centres undefined)	0.3%	nt	-2.7%	nt
O=C(O)c1ccc(-c2ccc(/C=C3\NC(=O)N(Cc4ccc(Cl)cc4)C3=O)o2)cc1Cl	5.9%	79.4µM*	15µM*	-11.0%
CCOCc1ccccc1Nc1ncnc2onc(-c3ccc(Cl)cc3)c12	-13.2%	3.6%	nt	nt
CCc1c(C(C)S(=O)(=O)c2ccc(C)cc2)[nH]c(=O)n1-c1ccc(OC(F)(F)F)cc1 (centres undefined)	-21.6%	-16.7%	26.7µM*	-12.4%
CCSc1nnc(NC(=O)c2csc(C)c2)s1	5.01µM*	6.6%	-4.9%	0.4%
N#Cc1c(-c2cccc(Br)c2)cc(-c2ccco2)[nH]c1=O	0.0%	3.5%	13.4µM*	1.7%
COCCn1c(SCC(=O)NNC(=O)Cc2ccccc2)nc2ccccc2c1=O	12.5%	-3.3%	-15.7%	13.7%
O=C(NCCc1ccccc1)c1ccc(-c2ccccc2C(F)(F)F)o1	11.3%	?	-16.8%	-0.2%
O=C(O)c1ccc(NC(=O)c2cc3c([nH]c2=O)CCCC3=O)cc1	3.0%	nt	nt	nt
COc1cc2c(NC3CCN(C(C)C)CC3)nc(N3CCCN(C)CC3)nc2cc1OCCOCCN1CCCC1	-58.3%	nt	nt	nt
SMILES	BRCA1 expr up	VDR inh	PLK1 PBD inh	Tb PFK inh
CCCCn1cnc2c1c(=O)[nH]c(=O)n2CCCC	-2.0%	-7.5%	11.9µM*	-7.8%
Cc1c(C(=S)Nc2ccccc2)cnn1-c1ccccc1	7.94µM*	0.5%	-17.4%	-5.2%
Cc1ccc([N+](=O)[O-])c(Oc2ncnc3c2oc2ccccc23)c1	nt	-9.6%	nt	nt
COC(=O)c1ccc2nc(NC(=O)CN3C(=O)CCC3=O)sc2c1	20.2%	-1.5%	11.9µM*	9.8%
COc1cc(SC)ccc1C(=O)NCCc1c[nH]c2ccccc12	46.9%	-4.3%	-6.3%	4.6%
COc1cccc(NC(=O)Cn2c(=O)n(CC(=O)NCCc3ccccc3)c(=O)c3sccc32)c1	nt	-5.9%	nt	nt
CC(C)C[C@@H](NC(=O)[C@H](Cc1ccccc1)NC(=O)c1cnccn1)B(O)O	nt	-10.1%	nt	nt
CCOC(=O)C1(C)C=C(Nc2ccc(C(=O)O)cc2)C(=O)N1c1ccc(C(=O)O)cc1 (centres undefined)	15.2%	-4.2%	nt	nt
Cc1ccc2cccc(NC(=O)COc3ccccc3Cl)c2n1	-31.9%	2.7%	nt	nt
COc1cc(CN2C[C@@H](CO)O[C@@H](n3cnc4c(N5CCOCC5)ncnc43)C2)cc(OC)c1OC	20.4%	nt	-0.3%	nt
COc1ccc(C2CC(=O)c3cnc4c(-c5ccccc5)c(C)nn4c3C2)c(OC)c1 (centres undefined)	-17.7%	-9.0%	nt	nt
CCCCc1c(O)nc(SCC(=O)NCC2CCCO2)[nH]c1=O (centres undefined)	6.7%	9.6%	-7.2%	-2.1%
C=CCn1c(SCC(=O)NCc2ccc3c(c2)OCO3)nc2scc(-c3ccccc3)c2c1=O	-43.5%	-8.0%	-4.6%	3.7%
O=C(COC(=O)CNS(=O)(=O)c1c(F)cccc1F)NC(=O)NC1CCCCC1	3.8%	-16.3%	-9.6%	-1.7%
CC(C)[C@@H](CC(=O)N[C@@H]1CCCC[C@H]1C(=O)N[C@H](CC(=O)N[C@@H](CCC(=O)O)CC(=O)O)Cc1ccccc1)NC(=O)C[C@H](CO)NC(=O)[C@@H]1CNCC[C@H]1N	nt	7.0%	nt	nt
O=S(=O)(c1ccc(NC(=S)NC2CCCC2)cc1)N1CCCC1	0.0%	?	15µM*	-6.7%
CC(C)=CCOc1ccc(/C=C/C(=O)c2ccc(OCC=C(C)C)cc2OCC(=O)O)cc1	nt	10µM*	nt	nt
CCCCn1c(N)c(Sc2ccccc2[N+](=O)[O-])c(=O)[nH]c1=O	-3.4%	-4.1%	2.6%	2.1%
c1ccc(CNc2oc(-c3ccccc3)nc2-c2ccccc2)cc1	nt	14.1µM*	nt	nt
COc1ccc(-c2ccccc2)cc1NC(=O)[C@@H]1O[C@H](CO)[C@H](O)[C@H](O)[C@H]1O	17.3%	nt	-6.3%	nt
CCCC(=O)N1c2nc(-c3ccco3)nn2C2(CCCCC2)[C@@H]2CCCC[C@@H]21	nt	-4.3%	nt	nt
CC(C)N(C(=O)Nc1ccc2nsnc2c1)C(C)C	-31.6%	14.1µM*	13.4µM*	-30.6%
O=C(CSc1cn(CC(=O)N2CCCCC2)c2ccccc12)NCC1CCCO1 (centres undefined)	6.8%	?	26.7µM*	-0.2%
CCOC(=O)c1cc(-c2ccc(/C=C3/C(=O)NC(=O)C(C#N)=C3C)o2)ccc1Cl	3.1%	?	3.36µM*	-10.0%
NC(=S)NN=Cc1ccc(-c2ccc(S(=O)(=O)Nc3ncccn3)cc2)o1	0.3%	-16.3%	29.9µM*	?
CN1CCN(C(c2ccc(Cl)cc2)c2cc(Cl)c3cccnc3c2O)CC1 (centres undefined)	-44.5%	44.7µM*	2.38µM*	-20.2%
Cn1ccc2cc(-c3ccc4ncnc(NCc5cccc(F)c5)c4c3)ccc21	nt	nt	nt	-3.8%
CCn1cc(S(=O)(=O)c2ccc(C)cc2)[nH]c1=O	-22.4%	-2.3%	-1.3%	-1.3%

Screening data deposited in PubChem by National Center for Advancing Translational Sciences (NCATS).
